From the supplement of paper PMC8975748
Where a name gives a salt, the structure may show the parent alone. ± gives the standard deviation of the averaged measurements.

How the values were obtained:
[1] = system: Saccharomyces cerevisiae BY4741 SeMeCo community; assay: mean cell size (pixel area) (pixels); higher = larger cells; details: 10 µM; 24 h; SM minimal medium
Outline: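 The test system was a fluorescent Saccharomyces cerevisiae BY4741 community with four plasmids, each restoring one auxotrophy and carrying a fluorescent marker. Cells were grown for 24 h in SM medium with drug at a final 10 µM in 384-well plates, then fixed with paraformaldehyde and imaged by automated confocal microscopy for Harmony analysis of mean cell pixel area per well. Values represent the average of 3 replicates. Same SeMeCo high-content imaging drug screen: Selleck FDA-approved drugs at 10 µM, 24 h in SM medium, 384-well plates, 3 replicates.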

[2] = system: Saccharomyces cerevisiae BY4741 SeMeCo community; assay: z-score of prototroph abundance vs DMSO median; higher = larger share of this subpopulation than in DMSO controls; details: 10 µM; 24 h; SM minimal medium; subpopulation (auxotrophy): Prototroph
Outline: (§1)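 Scoring was based on each subpopulation's abundance, expressed as a z-score against the vehicle-well median. A Saccharomyces cerevisiae BY4741 community with four plasmids, each restoring one auxotrophy and encoding a distinct fluorescent protein, was pre-grown overnight to OD600 1.0, diluted to 0.3, and added at 70 µl to 384-well plates acoustically predosed with library drugs (10 µM final). It then grew 24 h in minimal SM medium before paraformaldehyde fixation and automated confocal microscopy, with single-auxotroph fluorescent strains setting thresholds and autofluorescence correction.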

[3] = system: Saccharomyces cerevisiae BY4741 SeMeCo community; assay: z-score of subpopulation abundance vs DMSO median, subpopulation auxotrophic for U; higher = larger share of this subpopulation than in DMSO controls; details: 10 µM; 24 h; SM minimal medium; subpopulation (auxotrophy): U
Outline: as §1

[4] = system: Saccharomyces cerevisiae BY4741 SeMeCo community; assay: z-score of subpopulation abundance vs DMSO median, subpopulation auxotrophic for H; higher = larger share of this subpopulation than in DMSO controls; details: 10 µM; 24 h; SM minimal medium; subpopulation (auxotrophy): H
Outline: as §1

[5] = system: Saccharomyces cerevisiae BY4741 SeMeCo community; assay: z-score of subpopulation abundance vs DMSO median, subpopulation auxotrophic for LU; higher = larger share of this subpopulation than in DMSO controls; details: 10 µM; 24 h; SM minimal medium; subpopulation (auxotrophy): LU
Outline: as §1

[6] = system: Saccharomyces cerevisiae BY4741 SeMeCo community; assay: z-score of subpopulation abundance vs DMSO median, subpopulation auxotrophic for LM; higher = larger share of this subpopulation than in DMSO controls; details: 10 µM; 24 h; SM minimal medium; subpopulation (auxotrophy): LM
Outline: as §1

[7] = system: Saccharomyces cerevisiae BY4741 SeMeCo community; assay: z-score of subpopulation abundance vs DMSO median, subpopulation auxotrophic for HM; higher = larger share of this subpopulation than in DMSO controls; details: 10 µM; 24 h; SM minimal medium; subpopulation (auxotrophy): HM
Outline: as §1

[8] = system: Saccharomyces cerevisiae BY4741 SeMeCo community; assay: z-score of subpopulation abundance vs DMSO median, subpopulation auxotrophic for HU; higher = larger share of this subpopulation than in DMSO controls; details: 10 µM; 24 h; SM minimal medium; subpopulation (auxotrophy): HU
Outline: as §1

[9] = system: Saccharomyces cerevisiae BY4741 SeMeCo community; assay: z-score of subpopulation abundance vs DMSO median, subpopulation auxotrophic for UM; higher = larger share of this subpopulation than in DMSO controls; details: 10 µM; 24 h; SM minimal medium; subpopulation (auxotrophy): UM
Outline: as §1

[10] = system: Saccharomyces cerevisiae BY4741 SeMeCo community; assay: z-score of subpopulation abundance vs DMSO median, subpopulation auxotrophic for HL; higher = larger share of this subpopulation than in DMSO controls; details: 10 µM; 24 h; SM minimal medium; subpopulation (auxotrophy): HL
Outline: as §1

[11] = system: Saccharomyces cerevisiae BY4741 SeMeCo community; assay: z-score of subpopulation abundance vs DMSO median, subpopulation auxotrophic for HLU; higher = larger share of this subpopulation than in DMSO controls; details: 10 µM; 24 h; SM minimal medium; subpopulation (auxotrophy): HLU
Outline: as §1

[12] = system: Saccharomyces cerevisiae BY4741 SeMeCo community; assay: z-score of subpopulation abundance vs DMSO median, subpopulation auxotrophic for HLM; higher = larger share of this subpopulation than in DMSO controls; details: 10 µM; 24 h; SM minimal medium; subpopulation (auxotrophy): HLM
Outline: as §1

[13] = system: Saccharomyces cerevisiae BY4741 SeMeCo community; assay: z-score of subpopulation abundance vs DMSO median, subpopulation auxotrophic for HUM; higher = larger share of this subpopulation than in DMSO controls; details: 10 µM; 24 h; SM minimal medium; subpopulation (auxotrophy): HUM
Outline: as §1

[14] = system: Saccharomyces cerevisiae BY4741 SeMeCo community; assay: z-score of subpopulation abundance vs DMSO median, subpopulation auxotrophic for LUM; higher = larger share of this subpopulation than in DMSO controls; details: 10 µM; 24 h; SM minimal medium; subpopulation (auxotrophy): LUM
Outline: as §1

[15] = system: Saccharomyces cerevisiae BY4741 SeMeCo community; assay: z-score of subpopulation abundance vs DMSO median, subpopulation auxotrophic for HLUM; higher = larger share of this subpopulation than in DMSO controls; details: 10 µM; 24 h; SM minimal medium; subpopulation (auxotrophy): HLUM
Outline: as §1

[16] = system: Saccharomyces cerevisiae BY4741 SeMeCo community; assay: z-score of subpopulation abundance vs DMSO median, subpopulation auxotrophic for L; higher = larger share of this subpopulation than in DMSO controls; details: 10 µM; 24 h; SM minimal medium; subpopulation (auxotrophy): L
Outline: as §1

SMILES | mean cell size [1] | z-score of prototroph abundance [2] | z-score of subpopulation abundance [3] | z-score of subpopulation abundance [4] | z-score of subpopulation abundance [5] | z-score of subpopulation abundance [6] | z-score of subpopulation abundance [7] | z-score of subpopulation abundance [8] | z-score of subpopulation abundance [9] | z-score of subpopulation abundance [10] | z-score of subpopulation abundance [11] | z-score of subpopulation abundance [12] | z-score of subpopulation abundance [13] | z-score of subpopulation abundance [14] | z-score of subpopulation abundance [15] | z-score of subpopulation abundance [16]
CCCc1nn(C)c2c(=O)[nH]c(-c3cc(S(=O)(=O)N4CCN(C)CC4)ccc3OCC)nc12 [Sildenafil] | 11.4 ± 0.3 | 1.69 | -0.11 | -2.48 | -0.5 | -0.52 | -0.93 | 0.7 | -0.73 | -1.43 | -0.35 | -1.11 | -0.61 | -0.21 | 0.26 | 
CC1(C)S[C@@H]2[C@H](NC(=O)[C@H](N)c3ccccc3)C(=O)N2[C@H]1C(=O)OCOC(=O)[C@@H]1N2C(=O)C[C@H]2S(=O)(=O)C1(C)C [Sultamicillin] |  | -1.74 | 0.83 |  | 0.83 | 0.38 |  | 2.39 | 0.83 | 2.28 | 1.83 | 1.63 | 1.4 | 1.13 | 0.86 | 1.05
O=C1CN(/N=C/c2ccc(-c3ccc([N+](=O)[O-])cc3)o2)C(=O)N1 [Dantrolene sodium hemiheptahydrate] | 12.7 ± 0.17 | 1 | -4.45 | 2.07 | -1.88 | 1.95 | 1.38 | -2.96 | -3.9 | 1.61 | -1.02 | 2.77 |  | -1.33 | 0.57 | 1.44
Cc1c(-c2ccccc2)oc2c(C(=O)OCCN3CCCCC3)cccc2c1=O [Flavoxate HCl] | 12 ± 0.18 | -0.85 | 0.96 |  | 1.88 | 0.22 |  | 0.05 | 0.71 | -0.37 | 1.32 | 0.18 | -0.16 | 1.06 | 1.01 | 
CCC[C@@H]1C[C@@H](C(=O)N[C@@H]([C@H]2O[C@H](SC)[C@H](O)[C@@H](O)[C@H]2O)[C@H](C)Cl)N(C)C1 [Clindamycin HCl] | 12.61 ± 0.074 | -0.3 | -0.42 | -0.08 | -0.2 | 0.83 | 0.38 | -0.26 | 0.35 | 0.26 | -0.02 | 0.06 | -0.28 |  | 0.72 | 
COC(=O)C1=C(C)NC(C)=C(C(=O)OCC(C)C)C1c1ccccc1[N+](=O)[O-] (centres undefined) [Nisoldipine] | 12.2 ± 0.14 | -0.75 | -0.48 |  |  | 1.4 | 0.97 | 0.04 | 0.03 | 0.67 | 0.34 | 0.45 | 1.07 |  |  | 0.49
Cc1onc(-c2c(F)cccc2Cl)c1C(=O)N[C@@H]1C(=O)N2[C@@H]1SC(C)(C)[C@@H]2C(=O)O [Flucloxacillin sodium] | 12.55 ± 0.1 | -0.59 | 0.55 | -0.11 |  | -0.65 | 0.12 | -0.23 | 0.64 | -0.43 | -0.04 |  | 0.1 |  | -0.68 | 
